# Test results from PubChem BioAssay AID624417 (National Center for Advancing Translational Sciences (NCATS), 2012).
# Screen size: about 410,000 compounds; about 6,400 (1.6%) were called active. A call without a number means that no potency is given here. Another 20% or so got no clear call; they are omitted. The call rests on the fitted dose curve; in most records, active means well fitted inhibition curve with a large enough effect; inconclusive means small, poorly fitted or top-dose-only effect; inactive means no such curve, though single readings can be large or run the other way. The sample as a whole holds a higher share of actives than the screen did.
# Target: Glucagon-like peptide 1 receptor (Homo sapiens) (UniProt P43220)
# Sequence (P43220 whole entry, looked up): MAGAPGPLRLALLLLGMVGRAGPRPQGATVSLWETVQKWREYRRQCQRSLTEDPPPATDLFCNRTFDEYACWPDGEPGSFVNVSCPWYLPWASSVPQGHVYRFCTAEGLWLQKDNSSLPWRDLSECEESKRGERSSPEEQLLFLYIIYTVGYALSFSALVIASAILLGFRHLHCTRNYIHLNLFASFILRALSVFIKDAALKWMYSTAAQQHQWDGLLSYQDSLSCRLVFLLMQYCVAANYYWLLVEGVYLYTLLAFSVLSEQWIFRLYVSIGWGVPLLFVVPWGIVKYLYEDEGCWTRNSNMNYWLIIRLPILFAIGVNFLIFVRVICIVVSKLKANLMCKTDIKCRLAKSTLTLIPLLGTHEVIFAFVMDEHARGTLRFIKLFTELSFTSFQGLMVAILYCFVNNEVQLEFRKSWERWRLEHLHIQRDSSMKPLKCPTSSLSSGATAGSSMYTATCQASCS
# Assay: qHTS of GLP-1 Receptor Inverse Agonists (Inhibition Mode); further: nearly all actives have a fitted effect of over 55% in size
# Details: HEK293 GLP-1R CRE-luciferase, luminescence, 24 h, GLP-1R form is constitutively active; series mostly up to 38.3 µM
# How it was run: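 Using stably transfected HEK293 (constitutively active GLP-1R, cAMP-luciferase reporter), compounds were incubated 24 hr and luciferase measured by luminescence.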
# Potency means the concentration at half of the fitted maximal effect.
row,SMILES,Potency
1,CCCCNC(=O)N(O)C1N(/N=C/c2ccccc2O)C(=S)SC1(C)C (stereo not given),11.2 µM (active)
2,COc1ccc(CCNC(=O)C(=O)NCC2CCCN2S(=O)(=O)c2cccs2)cc1OC (stereo not given),inactive
3,Cc1ccc(NC(=O)CCC(=O)N2CCC(c3ccccc3)=N2)cc1S(=O)(=O)N1CCCCC1,inactive
4,CC(C)c1ccc(NC(=S)NNc2ccc(Cl)c(C(=O)O)c2)cc1,inactive
5,Cc1cccnc1NC(=O)CSc1nnc(COc2ccc(C(C)C)cc2)n1C,inactive
6,Cc1ccc(OCc2n[nH]c(=S)n2-c2ccccc2)cc1,inactive
7,Cc1ccccc1OCC(=O)Nc1ccc(S(=O)(=O)N2CCOCC2)cc1,inactive
8,CCC(=O)N1CCC(C)(C(=O)Nc2cc(OC)c(OC)c(OC)c2)C1 (stereo not given),inactive
9,CCOC(=O)C1(CCOc2ccccc2)CCN(Cc2ccc(C#CCCO)cc2)CC1,7.94 µM (active)
10,CCc1ccccc1NC(=S)Nc1cc(OC)c(NC(=O)C(C)C)cc1OC,inactive
11,COc1cccc(N(CC(=O)N2CCc3ccccc3C2)S(C)(=O)=O)c1,inactive
12,CNS(=O)(=O)c1cccc(C(=O)NCC2CCCCC2)c1,inactive
13,Cc1ccc(S(=O)(=O)NCCC(=O)Nc2cccc(S(N)(=O)=O)c2)cc1C,inactive
14,Cc1cccc(C)c1-n1nnnc1C1(C)CCC(=O)N1CCOc1ccccc1 (stereo not given),inactive
15,Cc1cc(F)ccc1N1CCC(N2CCN(C)C(CCO)C2)CC1 (stereo not given),4.47 µM (active)
16,CCOc1ccc2[nH]c(=O)c(CN(CCCO)S(=O)(=O)c3ccc(F)cc3)cc2c1,inactive
17,Cn1c(S(=O)(=O)O)nc2ccccc21,inactive
18,COc1cc(SC)ccc1C(=O)NCCOc1ccccc1Cl,inactive
19,Oc1ccc2nc(Cc3ccccc3)[nH]c2c1,inactive
20,COc1ccccc1C(=O)NC(=S)NC12CC3CC(CC(C3)C1)C2,inactive
21,CC(C)c1ccc2c(c1)c(SC(C)(C)C)c(CC(C)(C)C(=O)O)n2Cc1ccc(Cl)cc1,2.82 µM (active)
22,COc1ccc(CN2C(=O)C(CC(=O)NC3CCCCC3)CC(C(=O)N3CCOCC3)=C2C)cc1 (stereo not given),inactive
23,O=C(NCCCN1CCN(c2ccc(F)cc2)CC1)Nc1ccc([N+](=O)[O-])cc1,11.2 µM (active)
24,CCCNC(=O)C1(C)CCN(C(=O)c2cc(F)ccc2C)C1 (stereo not given),inactive
25,CC(=O)c1cccc(-c2cnc3c(NC=O)cc(-c4ccc(N5CCN(C)CC5)cc4)cn23)c1,inactive

row,SMILES,Potency
1,Cc1cccc(C)c1N1CCN(S(=O)(=O)N2CCOCC2)CC1,inactive
2,CC(C)(O)C1=C[N+](=O)CC=C1,inactive
3,CCCS(=O)(=O)NC(=O)C1(C)CCN(C(=O)c2sccc2C)C1 (stereo not given),inactive
4,CCCCN(C=O)c1c(CC)nc2c(OCc3ccccc3C(=O)OC)cccn12,inactive
5,CCOC1=C2[C@@H](CN(S(=O)(=O)c3ccc(C)cc3)[C@H]2c2ccccc2F)[C@H]2C(=O)N(Cc3ccccc3)C(=O)[C@H]2C1,inactive
6,CCOCCCNCc1cc(Br)ccc1OCC,inactive
7,CCCCCn1nnnc1C1c2ccccc2C(=O)N1Cc1ccco1 (stereo not given),inactive
8,Cc1ccc(NC(=S)N(CCCN2CCCC2)Cc2cccn2Cc2ccc(Cl)cc2)cc1,2.24 µM (active)
9,COc1ccc2sc(-c3ccccc3OC)c(-c3ccc(OCCN4CCCC4)cc3)c2c1,inactive
10,COc1ccc(CNC(=O)Cn2nnc(-c3ccccc3F)n2)cc1,inactive
11,O=C(Nc1ccc(OCCO)cc1)c1csc([C@H]2C[C@H](O)[C@@H](CO)O2)n1,inactive
12,Cn1ncc([N+](=O)[O-])c1C(=O)Nc1cc(Cl)ccc1Cl,inactive
13,O=C(NCC(O)c1nc2ccccc2[nH]1)c1ccc(Br)cc1 (stereo not given),inactive
14,COc1cccc(CNC(=O)c2n[nH]c3ccccc23)c1,inactive
15,O=C1CCC(CCC(=O)N2CCCC(C(=O)c3ccc(Cl)cc3)C2)=NN1 (stereo not given),inactive
16,CCC1(CC)Cc2ccccc2-c2nc3ccccc3c(=O)n21,8.91 µM (active)
17,CCc1oc(-c2ccc(OC)cc2)c(C(=O)OCCCCCO)c1C(C)OCCO (stereo not given),inactive
18,Cc1nnsc1C(=O)Nc1cccc(Cl)c1C,inactive
19,Cc1cc(C)cc(C(=O)NCCN2CCOCC2)c1,inactive
20,CCC(C)CN1C(=O)CSCC1(C)C(=O)NCc1ccccc1 (stereo not given),inactive
21,Cc1ccccc1CN1C(=O)CSCC1(C)C(=O)Nc1c(C)cccc1C (stereo not given),inactive
22,COc1ccc(NC(=O)N(C)C[C@@H]2OCc3cn(nn3)CCCC(=O)N([C@H](C)CO)C[C@H]2C)c(OC)c1,inactive
23,CCOC(=O)C1(CCOC)CCN(Cc2ccc(C(=O)OC)cc2)CC1,inactive
24,COc1cccc(NC(=O)CN2CCN(c3nc(-c4cccc(OC)c4)cs3)CC2)c1,10 µM (active)
25,CN1CCN(C(=O)c2ccc(-c3cc4nc(NCc5cccnc5)n(C)c(=O)c4s3)cc2)CC1,inactive

row,SMILES,Potency
1,CC(C)(C)c1nc2ccccc2c(=O)n1N1C(=O)c2ccccc2C1=O,10 µM (active)
2,CSc1nsc(SC)c1NC(=O)OC1CCCCC1,7.08 µM (active)
3,OC(COc1ccc2c(c1)CCC2)CN1CCN(c2cccc(Cl)c2)CC1 (stereo not given),10 µM (active)
4,COc1cccc(NC(=O)C2CCCN2C(=O)OCc2ccccc2)c1 (stereo not given),inactive
5,CCOC(=O)[C@]12CCCC=C1N(CCC1=CCCCC1)C(=O)[C@H](CC(=O)NCCCOC)C2,inactive
6,CC(=O)Nc1ccc(NC(=O)C2CCCN2S(=O)(=O)c2cccc(C(F)(F)F)c2)cc1 (stereo not given),inactive
7,CN(c1ccccc1)S(=O)(=O)c1cccc(NC(=O)Cc2c(F)cccc2Cl)c1,7.94 µM (active)
8,C[C@H]1CN([C@@H](C)CO)C(=O)CCCn2cc(nn2)CO[C@@H]1CN(C)S(=O)(=O)c1cccs1,inactive
9,Cn1nccc1C(=O)N1CCCC(C(=O)c2ccc(Oc3ccccc3)cc2)C1 (stereo not given),3.55 µM (active)
10,COc1ccc(-c2nc(CCNC(=O)c3ccc(Br)o3)cs2)cc1,inactive
11,CC(=O)N1Cc2cc(C(=O)NCc3cccc(F)c3)nc(-c3cccc(C4=CCCCC4)c3)c2[C@H]1CCO,inactive
12,Cc1cccc(CN2CCN(C3CN(Cc4ccccc4)S(=O)(=O)C3)CC2)c1 (stereo not given),inactive
13,CCOn1c(SC(C)C)nc2ccccc2c1=O,inactive
14,CCC1(CC)Cc2ccccc2-c2nc(CCl)[nH]c(=O)c21,inactive
15,Cc1ccc(-c2noc(CC(c3ccccc3)c3ccccc3)n2)cc1,5.62 µM (active)
16,CC1=C(C(=O)N(C)C)CC(CC(=O)NCCc2ccccn2)C(=O)N1CCC1=CCCCC1 (stereo not given),inactive
17,Cc1cccc(N(CC(=O)N2CCCC2)S(C)(=O)=O)c1C,inactive
18,CC1(C)OC(=O)C2=C(C[C@@H](C3CC3)O[C@H]2c2ccc(Cl)cc2)O1,inactive
19,CC1C(=O)N(Cc2cn(Cc3ccco3)nn2)CCS(=O)(=O)N1Cc1ccc(-c2cccc(CO)c2)cc1 (stereo not given),inactive
20,CCc1nc2ccc(C(=O)NCCNC(C)=O)cn2c1N(CC)Cc1cccc(Br)c1,inactive
21,O=C(c1ccccc1)N1CCN(c2cc(-c3ccccc3)nc3cc(-c4cccc(Cl)c4)nn23)CC1,inactive
22,CCC(c1nc2ccccc2[nH]1)n1c(=O)c(-c2cccs2)nc2ccccc21 (stereo not given),10 µM (active)
23,COCCCn1cc(CN2CC(N(C)C)CS2(=O)=O)nn1 (stereo not given),inactive
24,COC(=O)C[C@@H]1C=C[C@@H](NC(=O)c2ccc3c(c2)OCO3)[C@@H](CO)O1,inactive
25,COCCNC(=O)C1CCCN(Cc2ccccc2Cl)CC1 (stereo not given),inactive

row,SMILES,Potency
1,CC(=O)Nc1cccc(/C(C)=N/NC(=O)c2c(-c3ccccc3Cl)noc2C)c1,inactive
2,CC(=O)NCCNC(=O)c1cc(-c2cccc3ccccc23)nc2ccccc12,inactive
3,Oc1ccc(-c2nc3ccccc3nc2-c2ccc(O)cc2O)c(O)c1,4.47 µM (active)
4,O=C1[C@H]2[C@@H](c3ccc(F)cc3)N3C(=O)N(c4ccc(C(F)(F)F)cc4)C(=O)[C@@]3(Cc3ccccc3)[C@H]2C(=O)N1C1CCCCC1,2.24 µM (active)
5,COc1ccc(C2CC(c3ccc(C)cc3)Nc3ncnn32)cc1 (stereo not given),inactive
6,O=C(C[C@H]1C[C@H]2c3cc(NS(=O)(=O)c4ccc(F)cc4)ccc3O[C@H]2[C@H](CO)O1)NCc1cc(F)ccc1F,inactive
7,CC1Cc2ccccc2N1S(=O)(=O)c1cccc(C(=O)OCC(=O)N2CCOCC2)c1 (stereo not given),inactive
8,C[C@H]1CN([C@@H](C)CO)C(=O)CCCn2cc(nn2)CO[C@@H]1CN(C)S(=O)(=O)c1ccccc1C#N,inactive
9,CC1(C(=O)Nc2cccc(Oc3ccccc3)c2)CCN1Cc1ccccc1Cl (stereo not given),10 µM (active)
10,CC1(C)CN(Cc2cccnc2)C(=O)[C@H]1CC(=O)Nc1ccc(Br)cc1,inactive
11,O=[N+]([O-])c1ccc(N2CCN(S(=O)(=O)c3ccccc3)CC2)cc1N1CCc2ccccc2C1,inactive
12,CCCNC(=O)c1cc(C2CCCCN2C(=O)OC)on1 (stereo not given),inactive
13,COc1ccc(Nc2nnc(C)c3ccccc23)cc1,inactive
14,CCc1nc2ccc(C(=O)N3CCN(S(=O)(=O)CC)CC3)cn2c1N(C=O)CCC(C)C,inactive
15,COc1ccc(NC(=O)C2Cc3c(-c4cccc(NC(C)=O)c4)ccnc3O2)cc1OC (stereo not given),inactive
16,CCNC(=O)C1(C)CCCN(Cc2noc(-c3ccccc3OC)n2)C1 (stereo not given),inactive
17,Cc1nc(SCc2ccc(F)cc2)c([N+](=O)[O-])[nH]1,inactive
18,C/C(=N/NC(=O)c1ccncc1)c1ccc2c(c1)OCO2,inactive
19,Cc1c(Cl)cccc1NC(=S)NCc1ccc2c(c1)OCO2,inactive
20,CC(=O)c1cccc(Nc2ccc3cc(S(=O)(=O)N4CCC(C)CC4)ccc3n2)c1,inactive
21,COc1cc2c(cc1O)C(SC)=NC(C)(C)C2,10 µM (active)
22,COCCn1c(SCC(=O)Nc2ccc(F)cc2F)nc2c(c1=O)SCC2,inactive
23,O=C(NCCO)c1cccc(-c2cccc3nccn23)c1,inactive
24,CCc1ccccc1NC(=O)CCOc1ccccc1,inactive
25,CCc1cccc(CC)c1N1C(=O)CC(Sc2ccccc2N)C1=O (stereo not given),inactive
